Among all 5,500 compounds or so, about 2,000 (36%) were called active. Inconclusive results (about 18%) are left out. Cut-off read from the data, not from the text of the source: active = normalized growth mostly below about 0.91 (no sharp cut-off); inconclusive = no clear call, values can overlap the other calls; inactive = mostly above about 0.92. The list shows a part of the results.
Experiment: chemical genetic growth profiling, strain panel (AID 1159580);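 note: tested at 20 µM; growth read once vehicle control cultures reached saturation at 30 °C; 1 = growth at the plate median or of vehicle wells; lower values mean less growth of the strain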
Details: growth OD

Measured: normalized growth

Cc1ccccc1N1C(=O)c2cc(S(N)(=O)=O)c(Cl)cc2NC1C (stereo not drawn)
inactive: S. cerevisiae deletion strains, locus YKL009W, strain mrt4, active compounds read low 1.01 | S. cerevisiae deletion strains, locus YKL068W, active compounds read low 0.982 | S. cerevisiae deletion strains, locus YKL085W, strain MDH1 (second series), active compounds read low 1.03 | S. cerevisiae deletion strains, locus YKL085W, strain MDH1, active compounds read low 1.03 | S. cerevisiae deletion strains, locus YKL160W, strain elf1, active compounds read low 0.969 | S. cerevisiae deletion strains, locus YKL190W, strain CNB1, active compounds read low 0.994 | S. cerevisiae deletion strains, locus YKR001C, strain vps1, active compounds read low 0.988 | S. cerevisiae deletion strains, locus YKR026C, strain gcn3, active compounds read low 0.94 | S. cerevisiae deletion strains, locus YKR091W, strain srl3, active compounds read low 0.984 | S. cerevisiae deletion strains, locus YLL001W, strain dnm1, active compounds read low 0.969 | S. cerevisiae deletion strains, locus YLL026W, active compounds read low 1 | S. cerevisiae deletion strains, locus YLL041C, strain sdh2, active compounds read low 0.988 | S. cerevisiae deletion strains, locus YLR027C, strain aat2, active compounds read low 0.987 | S. cerevisiae deletion strains, locus YLR039C, strain RIC1, active compounds read low 0.974 | S. cerevisiae deletion strains, locus YLR058C, strain SHM2, active compounds read low 0.987 | S. cerevisiae deletion strains, locus YLR102C, strain apc9, active compounds read low 0.989 | S. cerevisiae deletion strains, locus YLR113W, strain HOG1, active compounds read low 0.985 | S. cerevisiae deletion strains, locus YLR221C, strain rsa3, active compounds read low 0.986 | S. cerevisiae deletion strains, locus YLR258W, strain gsy2, active compounds read low 0.969 | S. cerevisiae deletion strains, locus YLR262C, strain YPT6 (second series), active compounds read low 0.96 | S. cerevisiae deletion strains, locus YLR262C, strain YPT6, active compounds read low 1.01 | S. cerevisiae deletion strains, locus YLR268W, strain sec22, active compounds read low 0.995 | S. cerevisiae deletion strains, locus YLR320W, strain mms22, active compounds read low 1.04 | S. cerevisiae deletion strains, locus YLR330W, strain CHS5, active compounds read low 0.99 | S. cerevisiae deletion strains, locus YLR342W, strain FKS1 (second series), active compounds read low 0.971 | S. cerevisiae deletion strains, locus YLR342W, strain FKS1, active compounds read low 0.983 | S. cerevisiae deletion strains, locus YLR357W, strain rsc2, active compounds read low 0.949 | S. cerevisiae deletion strains, locus YLR370C, strain arc18, active compounds read low 0.98 | S. cerevisiae deletion strains, locus YLR371W, strain rom2, active compounds read low 0.993 | S. cerevisiae deletion strains, locus YLR384C, strain iki3, active compounds read low 0.961 | S. cerevisiae deletion strains, locus YLR418C, strain cdc73, active compounds read low 0.98 | S. cerevisiae deletion strains, locus YML016C, strain PPZ1, active compounds read low 0.985 | S. cerevisiae deletion strains, locus YML032C, strain rad52, active compounds read low 0.994 | S. cerevisiae deletion strains, locus YML120C, strain ndi1, active compounds read low 1 | S. cerevisiae deletion strains, locus YML124C, strain tub3, active compounds read low 0.978 | S. cerevisiae deletion strains, locus YMR058W, strain fet3, active compounds read low 0.988 | S. cerevisiae deletion strains, locus YMR078C, strain ctf18, active compounds read low 0.984 | S. cerevisiae deletion strains, locus YMR125W, strain sto1, active compounds read low 0.921 | S. cerevisiae deletion strains, locus YMR129W, active compounds read low 0.997 | S. cerevisiae deletion strains, locus YMR205C, strain PFK2, active compounds read low 0.982 | S. cerevisiae deletion strains, locus YMR223W, strain ubp8, active compounds read low 0.993 | S. cerevisiae deletion strains, locus YMR231W, strain pep5, active compounds read low 0.974 | S. cerevisiae deletion strains, locus YMR263W, strain SAP30, active compounds read low 1.01 | S. cerevisiae deletion strains, locus YMR307W, strain GAS1, active compounds read low 0.888 | S. cerevisiae deletion strains, locus YNL067W, strain RPL9B, active compounds read low 1.01 | S. cerevisiae deletion strains, locus YNL071W, strain lat1, active compounds read low 1.01 | S. cerevisiae deletion strains, locus YNL128W, strain TEP1, active compounds read low 0.97 | S. cerevisiae deletion strains, locus YNL183C, strain NPR1, active compounds read low 0.93 | S. cerevisiae deletion strains, locus YNL209W, strain ssb2, active compounds read low 0.994 | S. cerevisiae deletion strains, locus YNL233W, strain BNI4, active compounds read low 1.01 | S. cerevisiae deletion strains, locus YNL248C, strain rpa49, active compounds read low 0.909 | S. cerevisiae deletion strains, locus YNL250W, strain rad50, active compounds read low 0.98 | S. cerevisiae deletion strains, locus YNL271C, strain bni1, active compounds read low 0.983 | S. cerevisiae deletion strains, locus YNL298W, strain CLA4, active compounds read low 0.996 | S. cerevisiae deletion strains, locus YNL307C, strain MCK1, active compounds read low 0.996 | S. cerevisiae deletion strains, locus YNL322C, strain KRE1 (second series), active compounds read low 0.98 | S. cerevisiae deletion strains, locus YNR049C, strain mso1, active compounds read low 0.992 | S. cerevisiae deletion strains, locus YNR052C, strain pop2, active compounds read low 0.995 | S. cerevisiae deletion strains, locus YOL006C, strain TOP1, active compounds read low 0.997 | S. cerevisiae deletion strains, locus YOL012C, strain htz1 0.785 | S. cerevisiae deletion strains, locus YOL147C, strain pex11, active compounds read low 0.987 | S. cerevisiae deletion strains, locus YOR001W, strain rrp6, active compounds read low 0.957 | S. cerevisiae deletion strains, locus YOR061W, strain CKA2, active compounds read low 0.993 | S. cerevisiae deletion strains, locus YOR069W, strain VPS5, active compounds read low 0.986 | S. cerevisiae deletion strains, locus YOR070C, strain gyp1, active compounds read low 0.999 | S. cerevisiae deletion strains, locus YOR080W, strain dia2, active compounds read low 0.961 | S. cerevisiae deletion strains, locus YOR083W, strain WHI5, active compounds read low 0.986 | S. cerevisiae deletion strains, locus YOR106W, strain vam3, active compounds read low 0.957 | S. cerevisiae deletion strains, locus YOR136W, strain idh2, active compounds read low 0.99 | S. cerevisiae deletion strains, locus YOR144C, strain elg1, active compounds read low 0.987 | S. cerevisiae deletion strains, locus YOR184W, strain ser1, active compounds read low 1.01 | S. cerevisiae deletion strains, locus YOR231W, strain MKK1, active compounds read low 0.974 | S. cerevisiae deletion strains, locus YOR265W, strain rbl2, active compounds read low 0.995 | S. cerevisiae deletion strains, locus YOR270C, strain vph1, active compounds read low 0.938 | S. cerevisiae deletion strains, locus YOR290C, strain snf2, active compounds read low 0.995 | S. cerevisiae deletion strains, locus YOR316C, strain cot1, active compounds read low 0.983 | S. cerevisiae deletion strains, locus YPL051W, strain arl3, active compounds read low 1.01 | S. cerevisiae deletion strains, locus YPL078C, strain atp4, active compounds read low 0.957 | S. cerevisiae deletion strains, locus YPL106C, strain sse1, active compounds read low 0.956 | S. cerevisiae deletion strains, locus YPL240C, strain hsp82, active compounds read low 0.986 | S. cerevisiae deletion strains, locus YPL241C, strain CIN2, active compounds read low 0.992 | S. cerevisiae deletion strains, locus YPL256C, strain CLN2, active compounds read low 0.954 | S. cerevisiae deletion strains, locus YPR119W, strain clb2, active compounds read low 0.987 | S. cerevisiae deletion strains, locus YPR141C, strain kar3, active compounds read low 0.975 | S. cerevisiae deletion strains, locus YPR163C, strain tif3, active compounds read low 0.981 | S. cerevisiae deletion strains, locus YPR167C, strain met16, active compounds read low 0.992 | S. cerevisiae deletion strains, strain wtn01, active compounds read low 0.991 | S. cerevisiae strains, strain wild type, active compounds read low 0.943

— PubChem BioAssay AID1159580 (chemical genetic matrix, 2015)
